# Results as given in PubChem BioAssay AID1053143 (Broad Institute, 2014).
# Among all 3,400 compounds or so, about 120 (3.5%) were called active. No rule for the calls is given here. The list is a sample of the results. Entries that show only a call come without a potency. Potency and affinity values are given separately.
# Experiment: viability loss in HepG2 hepatoma cells – cell-based, ATP luminescence, cherry-pick, activator set 2, cytotoxicity control, dose response (AID 1053143)
# Conditions: CellTiter-Glo ATP luminescence, 72 h; series mostly up to 26 µM
row,SMILES,"activity change, negative = cytotoxicity"
1,Cn1c2nc3ccccc3c-2nc2ccccc21,inactive
2,CCCCOC(=O)Nc1ccc(C(=O)OC)cc1,inactive
3,CC1CCc2nc3sc4c(c3c(N)c2C1)CCCC4 (stereo unspecified),inactive
4,O=C(Nc1nc(-c2nc3ccccc3s2)cs1)C1CC1,inactive
5,COc1ccc(-c2nc3ccccc3s2)cc1NC(C)=O,inactive
6,Cc1nn2c(=O)cc(COC(=O)c3c(F)cccc3Cl)nc2s1,inactive
7,COc1ccc(/C=C/c2nnc(NC(C)=O)s2)cc1,inactive
8,Cc1csc(NC(=O)c2ccc(C)s2)n1,inactive
9,COc1cccc(C(=O)Nc2nc(C)cs2)c1,inactive
10,O=C(/C=C/c1cccs1)NCc1cccs1,inactive
11,O=C(Nc1ccc2c(c1)OCO2)c1ccccn1,inactive
12,O=C(O)c1ccc(-c2noc(-c3ccccc3Cl)n2)cc1,inactive
13,O=C(Nc1cccc(F)c1)Nc1ccc2c(c1)CCC2,inactive
14,O=C(Nc1ccc(F)cc1)Nc1ccc2c(c1)CCC2,inactive
15,COc1cc(/C=C/C(=O)N2C(=O)c3cccc(N)c3C2=O)cc(OC)c1OC,inactive
16,COc1cc(/C=C/C(=O)OCC(=O)NCCc2ccccc2)cc(OC)c1OC,inactive
17,Cc1cc(C(=O)COC(=O)c2ccc(O)cc2O)c(C)n1C(C)C,inactive
18,c1ccc(-c2csc(N3CCOCC3)n2)cc1,inactive
19,Nc1nc(-c2ccc3c(c2)CCO3)cs1,inactive
20,COc1cc(/C=N/Nc2ccc(Cl)c(C(=O)O)c2)ccc1OC(=O)c1cccs1,inactive
21,O=C(c1ccc(N2CCOCC2)cc1)c1cccs1,inactive

row,SMILES,"activity change, negative = cytotoxicity"
1,O=c1oc2ccccc2c2c1ncn2CCN1CCOCC1,inactive
2,O=S(=O)(c1ccc(Cl)cc1)N1CCN(Cc2ccc(O)c3ncccc23)CC1,inactive
3,CCc1ccc(CNCCNC(=O)c2ccco2)cc1,inactive
4,O=c1c2ccccc2nnn1CSc1nnc2ccccn12,inactive
5,CCC(C)(C)c1ccc2c(c1)C(=O)c1ccccc1C2=O,inactive
6,O=C(NCCO)c1ccc2c3n(nc2c1)-c1ccccc1CO3,inactive
7,O=C(c1ccc2c3n(nc2c1)-c1ccc(Cl)cc1CO3)N1CCOCC1,inactive
8,O=C(O)c1ccc2c3n(nc2c1)-c1ccc(Cl)cc1CO3,inactive
9,COCCNC(=O)c1ccc2c3n(nc2c1)-c1ccc(C)cc1CO3,inactive
10,CCOC(=O)c1sc(=NC(=O)c2ccccc2Br)n(C)c1C,inactive
11,COc1ccc(CCC(=O)Nc2nnc(C)s2)cc1,inactive
12,CC(=O)Nc1ccc(-c2cc(N)n(-c3ccccc3)n2)cc1,inactive
13,Cc1ccc(OC(=O)c2c(C)nn(-c3ccccc3)c2C)cc1,inactive
14,Cc1ccc2cc(/C=C/C(=O)c3ccco3)c(Cl)nc2c1,inactive
15,CCOC(=O)N1N=C(CC)CC1(O)C(F)(F)F (stereo unspecified),inactive
16,COC(=O)c1ccc(-c2cc3onc(-c4ccccc4)c3c(=O)n2C)cc1,inactive
17,Cn1c(-c2ccc(F)c(F)c2)cc2onc(-c3ccccc3)c2c1=O,inactive
18,CC(C)C1COC(c2cccc3ccccc23)=N1 (stereo unspecified),inactive
19,CC(=O)c1ccc(NC(=O)c2ccn(C(=O)OCC(C)C)n2)cc1,inactive
20,CCOC(=O)c1csc(NC(=O)c2cccs2)n1,inactive
21,COc1ccc2cc(CCNC(=O)c3cccs3)c(=O)[nH]c2c1,inactive

row,SMILES,"activity change, negative = cytotoxicity"
1,Cc1csc(=NC(=O)c2ccccc2)n1C,inactive
2,CC(C)C(=O)Nc1ccc(NC(=O)c2cc3ccccc3o2)cc1,inactive
3,COc1ccc2nc(NC3=NCCC3)sc2c1,inactive
4,CCOC(=O)c1cccc(NC(=O)c2ccc(F)cc2F)c1,inactive
5,CS(=O)(=O)N1CCN(c2ccc(NC(=O)c3ccc(Br)o3)cc2)CC1,inactive
6,CN1CCN(c2ccc(-c3ccnn3C(=O)Nc3ccccc3)cc2)CC1,inactive
7,Cc1ccccc1Nc1nn2c(=O)c3ccccc3nc2s1,inactive
8,COc1c(C(=O)NNC(=O)c2ccccc2)csc1Br,inactive
9,Oc1c(/C=N/c2ccccn2)sc2ccccc12,inactive
10,Cc1ccc(/C=C/C(=O)c2nc3ccccc3[nH]2)cc1,inactive
11,CC(/C=N/Nc1nc2ccccc2[nH]1)=C\c1ccccc1,inactive
12,CC(C)C(OC(=O)C1=Cc2ccccc2OC1)C(=O)NCC1CCCO1 (stereo unspecified),inactive
13,Cc1ccc2nc(-c3ccc(NS(=O)(=O)c4ccc(F)cc4)cc3)sc2c1,inactive
14,Nc1ccc(-c2nc3ccccc3s2)cn1,inactive
15,COc1ccc(OCc2cc(C(=O)N3CCOCC3)no2)c(Cl)c1,inactive
16,O=c1cccc2n1Cc1cc3ccccc3nc1-2,inactive
17,COc1ccc(C(=O)COC(=O)c2sccc2C)cc1OC,inactive
18,O=C(Nc1ccc(C(=O)c2ccccc2)cc1)c1ccccc1,inactive
19,O=C(Nc1ccc(NC(=O)C2CC2)cn1)c1ccccc1Cl,inactive
20,Nc1ccccc1N=Nc1ccccc1N,inactive
21,CC(C)(C)OC(=O)N/N=C\C=C\c1ccc2c(c1)OCO2,inactive

row,SMILES,"activity change, negative = cytotoxicity"
1,CCc1ccc(NC(=O)C(=O)c2ccccc2NC(C)=O)cc1,inactive
2,O=C(Nc1ccc2c(c1)OCO2)N1CCCc2ccccc21,inactive
3,COc1ccc(NC(=O)N2CCCc3ccccc32)cc1,inactive
4,O=C(Nc1ccc(NC(=O)C2CCCCC2)nc1)c1cccs1,inactive
5,COc1ccc(NC(=O)/C(=C\c2ccc3c(c2)OCO3)NC(C)=O)cc1,inactive
6,COc1ccc2c(c1)CCC1C2=NN(/C(C)=C\C(C)=O)C1c1ccc(F)cc1 (stereo unspecified),inactive
7,c1ccc(-c2ccc3ccccc3n2)cc1,inactive
8,CCN(CC)c1cc(C)c(C#N)c2nc3ccccc3n12,inactive
9,O=C(c1cccs1)N1CCN=C1SCc1ccc(F)cc1,inactive
10,COc1ccc(-c2cn(Cc3ccc(C(=O)c4ccccc4)cc3)nn2)cc1,inactive
11,O=C(N/N=C/c1ccc(Br)cc1)c1ccc(Br)o1,inactive
12,CCc1ccc2cc3c(cc2n1)C(=O)c1ccccc1-3,inactive
13,O=C(Nc1ccc(F)c(Cl)c1)c1ccccc1,inactive
14,COc1ccc(NC(=O)Nc2ccc(F)c(Cl)c2)cc1,inactive
15,COc1ccccc1NC(=O)CCC(=O)Nc1nnc(C2CCCCC2)s1,inactive
16,COc1cccc(C=Cc2nccc3ccccc23)c1OC,inactive
17,O=C1c2ccccc2C(=O)C1c1ccnc2ccccc12,inactive
18,C=CCSc1nc2c(cnn2-c2ccccc2)c(=O)n1N,inactive
